Data on one sequence can be found in PMC7862700, “An all-to-all approach to the identification of sequence-specific readers for epigenetic DNA modifications on cytosine”.

Test in all cases: DAPPL (digital affinity profiling via proximity ligation, sequencing); 10 mM Tris-HCl pH 7.5, 50 mM NaCl, 1 mM DTT, 4% glycerol, room temperature, 30 min; GST-TFs on glutathione beads, 16-mer random dsDNA library, 0.1% formaldehyde crosslink after washing; high values mean tight binding
The target in assay [1] is T1, FLI1 (Homo sapiens, UniProt Q01543 1-452).
T1 sequence: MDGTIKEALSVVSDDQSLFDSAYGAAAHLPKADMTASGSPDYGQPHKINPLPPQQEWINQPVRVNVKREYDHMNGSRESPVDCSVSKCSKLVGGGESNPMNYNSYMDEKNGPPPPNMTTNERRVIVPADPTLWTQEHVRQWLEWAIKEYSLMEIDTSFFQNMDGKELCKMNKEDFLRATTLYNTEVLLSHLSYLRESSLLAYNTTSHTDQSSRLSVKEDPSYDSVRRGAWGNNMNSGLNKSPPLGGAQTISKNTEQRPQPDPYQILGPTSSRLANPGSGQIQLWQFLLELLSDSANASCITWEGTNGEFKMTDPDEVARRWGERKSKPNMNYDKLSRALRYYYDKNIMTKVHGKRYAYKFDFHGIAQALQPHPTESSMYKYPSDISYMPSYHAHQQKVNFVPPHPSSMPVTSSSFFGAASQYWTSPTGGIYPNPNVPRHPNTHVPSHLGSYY
The following applies: protein: recombinant; tags: N-terminal GST; dsDNA, one strand shown. Put shortly:
(§1)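 Pools were built from human transcription factors expressed in yeast as GST fusions, captured on glutathione beads and DNA-barcoded, along with a tag-only sample. Incubation with 200 nmole of a 16-mer random double-stranded DNA library lasted 30 min at room temperature in Tris/NaCl/DTT/glycerol buffer, and was followed by washing, 0.1% formaldehyde crosslinking, proximity ligation, PCR amplification and Illumina NextSeq500 sequencing. Binding signal is the quotient of each hexamer's read frequency for a factor and its frequency for the tag-only sample.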

The target in assay [2] is T2, ELK1 (Homo sapiens, UniProt P19419 1-428).
T2 sequence: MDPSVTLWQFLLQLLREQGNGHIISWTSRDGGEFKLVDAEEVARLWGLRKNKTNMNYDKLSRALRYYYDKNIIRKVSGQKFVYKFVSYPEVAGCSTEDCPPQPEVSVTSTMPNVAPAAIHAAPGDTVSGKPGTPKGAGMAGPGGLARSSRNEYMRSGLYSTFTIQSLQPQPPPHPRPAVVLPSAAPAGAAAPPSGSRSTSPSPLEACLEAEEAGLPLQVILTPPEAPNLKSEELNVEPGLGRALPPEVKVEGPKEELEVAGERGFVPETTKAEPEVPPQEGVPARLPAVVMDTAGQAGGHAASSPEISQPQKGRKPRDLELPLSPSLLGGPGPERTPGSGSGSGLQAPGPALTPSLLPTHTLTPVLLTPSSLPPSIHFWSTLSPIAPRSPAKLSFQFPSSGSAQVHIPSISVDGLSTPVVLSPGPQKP
The conditions noted are these: protein: recombinant; tags: N-terminal GST; dsDNA, one strand shown. The essentials:
as §1

Assay [3] addresses T3, GABPA (Homo sapiens, UniProt Q06546 1-454).
T3 sequence: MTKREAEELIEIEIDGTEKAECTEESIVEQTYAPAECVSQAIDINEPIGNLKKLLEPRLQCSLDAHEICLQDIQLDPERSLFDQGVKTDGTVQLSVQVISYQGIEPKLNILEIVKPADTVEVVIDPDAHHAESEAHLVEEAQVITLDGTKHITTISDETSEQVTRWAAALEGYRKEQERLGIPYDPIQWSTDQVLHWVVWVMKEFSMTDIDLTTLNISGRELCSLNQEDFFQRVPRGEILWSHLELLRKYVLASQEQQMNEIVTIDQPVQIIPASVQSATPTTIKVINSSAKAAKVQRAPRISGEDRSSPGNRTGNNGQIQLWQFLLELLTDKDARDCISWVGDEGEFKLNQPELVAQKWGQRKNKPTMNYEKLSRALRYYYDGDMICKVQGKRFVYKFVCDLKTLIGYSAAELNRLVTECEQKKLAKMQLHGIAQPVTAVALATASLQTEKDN
The conditions noted are these: protein: recombinant; tags: N-terminal GST; dsDNA, one strand shown. Put shortly:
as §1

For assay [4], the target named is T4, ERG (Homo sapiens, UniProt P11308 1-479).
T4 sequence: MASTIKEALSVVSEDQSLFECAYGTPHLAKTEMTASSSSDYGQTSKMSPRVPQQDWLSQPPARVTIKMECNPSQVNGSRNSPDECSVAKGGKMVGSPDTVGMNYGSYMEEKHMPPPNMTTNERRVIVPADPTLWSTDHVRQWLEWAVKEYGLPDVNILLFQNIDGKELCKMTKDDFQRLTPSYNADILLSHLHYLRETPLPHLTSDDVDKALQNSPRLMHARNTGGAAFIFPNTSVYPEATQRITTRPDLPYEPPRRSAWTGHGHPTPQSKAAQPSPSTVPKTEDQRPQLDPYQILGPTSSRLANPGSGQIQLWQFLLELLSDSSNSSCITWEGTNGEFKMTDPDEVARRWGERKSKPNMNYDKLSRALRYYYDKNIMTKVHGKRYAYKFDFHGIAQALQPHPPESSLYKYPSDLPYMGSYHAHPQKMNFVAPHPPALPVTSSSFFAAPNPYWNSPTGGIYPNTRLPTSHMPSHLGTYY
The following applies: protein: recombinant; tags: N-terminal GST; dsDNA, one strand shown. The essentials: as §1

The target in assay [5] is ELF1 (Homo sapiens, UniProt P32519 1-619). The following applies: protein: recombinant; tags: N-terminal GST; dsDNA, one strand shown. The essentials: as §1
In assay [6] the target is T5, EHF (Homo sapiens, UniProt Q9NZC4 1-300).
T5 sequence: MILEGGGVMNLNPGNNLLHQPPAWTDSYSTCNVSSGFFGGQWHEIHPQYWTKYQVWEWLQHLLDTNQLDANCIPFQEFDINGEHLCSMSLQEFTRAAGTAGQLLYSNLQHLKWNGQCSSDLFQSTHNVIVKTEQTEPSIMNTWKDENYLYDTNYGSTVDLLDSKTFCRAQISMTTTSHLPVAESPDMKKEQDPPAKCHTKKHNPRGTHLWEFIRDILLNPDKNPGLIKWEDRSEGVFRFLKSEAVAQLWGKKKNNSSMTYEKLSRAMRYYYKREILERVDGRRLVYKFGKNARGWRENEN
The following applies: protein: recombinant; tags: N-terminal GST; dsDNA, one strand shown. The essentials: as §1

The target of assay [7] is SPI1 (Homo sapiens, UniProt P17947 1-270). The following applies: protein: recombinant; tags: N-terminal GST; dsDNA, one strand shown. Put shortly: as §1
Assay [8] concerns the target SPIB (Homo sapiens, UniProt Q01892 1-262). The conditions noted are these: protein: recombinant; tags: N-terminal GST; dsDNA, one strand shown. Put shortly:
as §1

Assay [9] addresses T6, ELK3 (Homo sapiens, UniProt P41970 1-407).
T6 sequence: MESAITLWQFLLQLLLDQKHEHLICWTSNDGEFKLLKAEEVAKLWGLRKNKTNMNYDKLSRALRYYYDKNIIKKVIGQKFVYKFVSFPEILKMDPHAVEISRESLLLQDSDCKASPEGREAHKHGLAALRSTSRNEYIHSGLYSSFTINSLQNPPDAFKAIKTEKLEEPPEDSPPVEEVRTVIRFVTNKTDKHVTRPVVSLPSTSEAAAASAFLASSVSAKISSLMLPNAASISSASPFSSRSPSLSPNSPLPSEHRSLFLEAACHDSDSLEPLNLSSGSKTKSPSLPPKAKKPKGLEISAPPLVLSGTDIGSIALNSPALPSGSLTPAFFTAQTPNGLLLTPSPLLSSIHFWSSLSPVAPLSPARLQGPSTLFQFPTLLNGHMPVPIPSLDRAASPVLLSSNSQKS
The conditions noted are these: protein: recombinant; tags: N-terminal GST; dsDNA, one strand shown. Put shortly:
as §1

Assay [10] deals with T7, FEV (Homo sapiens, UniProt Q99581 1-238).
T7 sequence: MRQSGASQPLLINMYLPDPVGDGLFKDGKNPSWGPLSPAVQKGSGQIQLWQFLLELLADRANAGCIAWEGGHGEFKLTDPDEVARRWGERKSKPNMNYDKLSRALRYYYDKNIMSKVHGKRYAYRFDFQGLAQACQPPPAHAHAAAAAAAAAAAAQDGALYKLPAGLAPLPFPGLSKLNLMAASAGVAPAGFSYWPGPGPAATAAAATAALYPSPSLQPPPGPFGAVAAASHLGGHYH
The following applies: protein: recombinant; tags: N-terminal GST; dsDNA, one strand shown. The essentials:
as §1

Assay [11] concerns the target ETV5 (Homo sapiens, UniProt P41161 1-510). The following applies: protein: recombinant; tags: N-terminal GST; dsDNA, one strand shown. Put shortly: as §1
The target in assay [12] is HSF1 (Homo sapiens, UniProt Q00613 1-529). The conditions noted are these: protein: recombinant; tags: N-terminal GST; chain copies: 3; dsDNA, one strand shown. The essentials:
as §1

In assay [13] the target is T8, SPIC (Homo sapiens, UniProt Q8N5J4 1-248).
T8 sequence: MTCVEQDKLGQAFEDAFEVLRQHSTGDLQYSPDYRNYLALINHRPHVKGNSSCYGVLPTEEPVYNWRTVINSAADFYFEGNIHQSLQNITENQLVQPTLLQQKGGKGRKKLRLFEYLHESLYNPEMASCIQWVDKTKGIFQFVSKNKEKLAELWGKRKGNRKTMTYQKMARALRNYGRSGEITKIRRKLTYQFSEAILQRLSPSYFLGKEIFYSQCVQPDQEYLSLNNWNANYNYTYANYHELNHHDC
The conditions noted are these: protein: recombinant; tags: N-terminal GST; dsDNA, one strand shown. Put shortly:
as §1

Assay [14] deals with ELF4 (Homo sapiens, UniProt Q99607 1-663). The conditions noted are these: protein: recombinant; tags: N-terminal GST; dsDNA, one strand shown. Put shortly:
as §1

In assay [15] the target is T9, ELK4 (Homo sapiens, UniProt P28324-2 1-405).
T9 sequence: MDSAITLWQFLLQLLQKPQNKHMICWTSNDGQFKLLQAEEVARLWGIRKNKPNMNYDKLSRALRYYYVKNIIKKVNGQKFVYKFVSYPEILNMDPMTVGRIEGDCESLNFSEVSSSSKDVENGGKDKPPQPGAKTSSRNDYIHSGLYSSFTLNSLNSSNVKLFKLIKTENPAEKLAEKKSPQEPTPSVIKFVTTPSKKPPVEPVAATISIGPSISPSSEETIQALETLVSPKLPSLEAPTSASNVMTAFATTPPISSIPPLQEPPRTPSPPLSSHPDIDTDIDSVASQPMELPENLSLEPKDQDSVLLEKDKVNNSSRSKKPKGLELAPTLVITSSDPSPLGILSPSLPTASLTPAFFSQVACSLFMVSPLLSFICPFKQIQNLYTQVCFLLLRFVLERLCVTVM
The following applies: protein: recombinant; tags: N-terminal GST; dsDNA, one strand shown. Put shortly: as §1

Assay [16] concerns the target T10, ETV2 (Homo sapiens, UniProt O00321 1-342).
T10 sequence: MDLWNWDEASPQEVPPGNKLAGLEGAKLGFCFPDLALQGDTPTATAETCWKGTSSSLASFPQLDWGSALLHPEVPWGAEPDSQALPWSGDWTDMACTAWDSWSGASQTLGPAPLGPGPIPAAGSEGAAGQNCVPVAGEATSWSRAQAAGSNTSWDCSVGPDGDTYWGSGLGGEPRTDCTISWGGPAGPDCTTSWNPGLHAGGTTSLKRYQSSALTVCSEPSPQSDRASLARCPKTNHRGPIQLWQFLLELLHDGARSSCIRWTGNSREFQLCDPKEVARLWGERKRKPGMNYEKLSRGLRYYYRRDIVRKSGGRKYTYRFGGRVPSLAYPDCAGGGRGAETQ
The conditions noted are these: protein: recombinant; tags: N-terminal GST; dsDNA, one strand shown. The essentials:
as §1

Assay [17] has as its target T11, ELF3 (Homo sapiens, UniProt P78545 1-371).
T11 sequence: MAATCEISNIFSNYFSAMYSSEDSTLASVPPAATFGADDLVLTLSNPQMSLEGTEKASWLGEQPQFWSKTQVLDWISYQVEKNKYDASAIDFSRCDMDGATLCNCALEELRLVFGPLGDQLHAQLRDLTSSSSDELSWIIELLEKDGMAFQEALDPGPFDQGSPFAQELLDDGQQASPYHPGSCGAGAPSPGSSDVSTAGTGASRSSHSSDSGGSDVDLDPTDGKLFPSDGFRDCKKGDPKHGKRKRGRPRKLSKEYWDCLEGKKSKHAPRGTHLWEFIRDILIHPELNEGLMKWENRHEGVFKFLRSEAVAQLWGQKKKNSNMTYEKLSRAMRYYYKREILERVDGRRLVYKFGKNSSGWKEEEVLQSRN
The conditions noted are these: protein: recombinant; tags: N-terminal GST; dsDNA, one strand shown. The essentials:
as §1

In assay [18] the target is CRX (Homo sapiens, UniProt O43186 1-299). The following applies: protein: recombinant; tags: N-terminal GST; dsDNA, one strand shown. The essentials:
as §1

The target of assay [19] is ETV1 (Homo sapiens, UniProt P50549 1-477). The conditions noted are these: protein: recombinant; tags: N-terminal GST; dsDNA, one strand shown. Put shortly:
as §1

Sequence of ELF1 (P32519 whole entry): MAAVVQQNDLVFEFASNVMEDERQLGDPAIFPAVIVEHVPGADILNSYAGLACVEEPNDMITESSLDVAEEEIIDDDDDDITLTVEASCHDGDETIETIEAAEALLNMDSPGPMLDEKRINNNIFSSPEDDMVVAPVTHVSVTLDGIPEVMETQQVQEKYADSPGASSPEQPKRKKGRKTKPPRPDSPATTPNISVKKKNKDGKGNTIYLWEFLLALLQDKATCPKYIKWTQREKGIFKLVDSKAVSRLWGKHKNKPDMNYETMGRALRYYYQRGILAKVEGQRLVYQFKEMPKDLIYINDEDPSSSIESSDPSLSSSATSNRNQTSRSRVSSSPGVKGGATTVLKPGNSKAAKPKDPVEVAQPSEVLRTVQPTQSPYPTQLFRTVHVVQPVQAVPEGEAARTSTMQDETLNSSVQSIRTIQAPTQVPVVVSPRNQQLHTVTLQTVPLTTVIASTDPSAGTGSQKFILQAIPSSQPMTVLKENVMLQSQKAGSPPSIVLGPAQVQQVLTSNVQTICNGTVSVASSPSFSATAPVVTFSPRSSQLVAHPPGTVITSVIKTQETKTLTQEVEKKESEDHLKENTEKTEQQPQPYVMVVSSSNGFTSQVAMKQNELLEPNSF
Sequence of CRX (O43186 whole entry): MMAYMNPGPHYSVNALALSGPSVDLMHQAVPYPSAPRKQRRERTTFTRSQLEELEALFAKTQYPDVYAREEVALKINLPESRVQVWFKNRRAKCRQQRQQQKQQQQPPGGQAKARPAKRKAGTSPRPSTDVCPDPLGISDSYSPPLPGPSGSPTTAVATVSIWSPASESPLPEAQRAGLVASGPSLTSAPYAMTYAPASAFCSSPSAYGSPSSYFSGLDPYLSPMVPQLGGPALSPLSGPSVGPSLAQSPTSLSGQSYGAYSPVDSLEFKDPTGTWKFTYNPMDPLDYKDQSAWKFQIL
Sequence of SPIB (Q01892 whole entry): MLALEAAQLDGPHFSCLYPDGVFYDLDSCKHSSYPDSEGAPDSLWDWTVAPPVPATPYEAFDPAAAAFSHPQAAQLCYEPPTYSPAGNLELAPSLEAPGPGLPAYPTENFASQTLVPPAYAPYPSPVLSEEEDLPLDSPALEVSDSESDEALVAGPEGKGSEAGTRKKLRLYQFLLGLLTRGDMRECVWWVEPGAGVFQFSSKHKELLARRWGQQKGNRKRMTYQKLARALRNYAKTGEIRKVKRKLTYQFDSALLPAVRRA
Sequence of ETV5 (P41161 whole entry): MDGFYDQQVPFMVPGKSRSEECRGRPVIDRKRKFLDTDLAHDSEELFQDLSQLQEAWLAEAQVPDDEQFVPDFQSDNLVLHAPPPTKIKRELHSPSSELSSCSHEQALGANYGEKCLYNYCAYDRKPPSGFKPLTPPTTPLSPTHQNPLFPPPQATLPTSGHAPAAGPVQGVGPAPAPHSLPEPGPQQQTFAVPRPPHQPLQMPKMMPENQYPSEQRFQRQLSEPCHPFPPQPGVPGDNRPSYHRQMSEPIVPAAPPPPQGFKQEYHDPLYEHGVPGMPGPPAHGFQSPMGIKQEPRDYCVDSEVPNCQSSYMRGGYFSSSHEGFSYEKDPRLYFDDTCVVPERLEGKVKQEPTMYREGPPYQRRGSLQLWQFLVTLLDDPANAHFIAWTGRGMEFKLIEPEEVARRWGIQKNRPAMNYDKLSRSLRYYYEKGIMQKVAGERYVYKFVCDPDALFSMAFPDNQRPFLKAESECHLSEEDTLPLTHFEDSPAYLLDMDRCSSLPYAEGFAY
Sequence of ELF4 (Q99607 whole entry): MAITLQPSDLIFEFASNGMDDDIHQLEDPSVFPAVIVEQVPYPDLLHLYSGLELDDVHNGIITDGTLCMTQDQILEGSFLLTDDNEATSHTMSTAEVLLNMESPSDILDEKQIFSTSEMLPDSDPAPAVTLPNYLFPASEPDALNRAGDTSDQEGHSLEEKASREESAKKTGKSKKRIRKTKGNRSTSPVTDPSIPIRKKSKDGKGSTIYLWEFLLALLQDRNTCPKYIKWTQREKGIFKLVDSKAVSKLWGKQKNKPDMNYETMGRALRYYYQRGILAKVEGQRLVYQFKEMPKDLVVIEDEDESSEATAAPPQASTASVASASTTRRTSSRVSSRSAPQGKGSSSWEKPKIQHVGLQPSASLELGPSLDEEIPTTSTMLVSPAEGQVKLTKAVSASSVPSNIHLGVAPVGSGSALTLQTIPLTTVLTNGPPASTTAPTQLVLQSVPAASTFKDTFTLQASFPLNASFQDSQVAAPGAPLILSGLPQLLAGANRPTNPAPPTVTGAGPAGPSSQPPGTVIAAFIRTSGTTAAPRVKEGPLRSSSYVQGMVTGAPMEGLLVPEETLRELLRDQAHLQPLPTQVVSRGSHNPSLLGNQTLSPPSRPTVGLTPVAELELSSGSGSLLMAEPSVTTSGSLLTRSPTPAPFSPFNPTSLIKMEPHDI
Sequence of HSF1 (Q00613 whole entry): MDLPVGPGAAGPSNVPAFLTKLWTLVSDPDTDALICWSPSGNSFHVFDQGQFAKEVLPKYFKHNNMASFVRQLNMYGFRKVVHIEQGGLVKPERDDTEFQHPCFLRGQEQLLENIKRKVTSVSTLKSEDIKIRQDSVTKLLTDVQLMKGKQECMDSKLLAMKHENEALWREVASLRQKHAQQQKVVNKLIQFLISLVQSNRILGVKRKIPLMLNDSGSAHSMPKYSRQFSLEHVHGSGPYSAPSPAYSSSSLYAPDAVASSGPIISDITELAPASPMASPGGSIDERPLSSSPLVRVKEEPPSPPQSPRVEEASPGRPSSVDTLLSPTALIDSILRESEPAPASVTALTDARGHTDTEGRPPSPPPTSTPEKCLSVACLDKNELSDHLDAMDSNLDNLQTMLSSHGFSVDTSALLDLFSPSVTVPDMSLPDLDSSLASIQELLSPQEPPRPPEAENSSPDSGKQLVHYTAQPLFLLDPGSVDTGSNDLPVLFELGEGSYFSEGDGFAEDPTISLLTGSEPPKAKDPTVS
Sequence of ETV1 (P50549 whole entry): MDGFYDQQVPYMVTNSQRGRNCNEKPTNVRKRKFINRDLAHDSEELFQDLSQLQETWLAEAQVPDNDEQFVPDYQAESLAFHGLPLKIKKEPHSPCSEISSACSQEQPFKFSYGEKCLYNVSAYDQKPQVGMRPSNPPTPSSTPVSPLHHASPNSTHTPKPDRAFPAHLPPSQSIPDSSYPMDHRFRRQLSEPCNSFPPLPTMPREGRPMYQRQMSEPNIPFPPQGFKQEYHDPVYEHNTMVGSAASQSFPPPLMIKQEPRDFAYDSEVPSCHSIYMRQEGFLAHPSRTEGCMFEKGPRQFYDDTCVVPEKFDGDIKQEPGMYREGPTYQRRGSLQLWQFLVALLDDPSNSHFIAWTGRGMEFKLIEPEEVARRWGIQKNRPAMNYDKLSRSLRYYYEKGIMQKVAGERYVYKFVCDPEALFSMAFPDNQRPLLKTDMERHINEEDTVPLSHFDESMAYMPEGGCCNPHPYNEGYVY

As for CTCTCC, the binding signal in assay [1] was 1.35 fold enrichment (6-mer frequency, TF over GST control); in assay [2], 1.33 fold enrichment (6-mer frequency, TF over GST control); in assay [3], 1.37 fold enrichment (6-mer frequency, TF over GST control); in [4], 1.22 fold enrichment (6-mer frequency, TF over GST control); in assay [5], 1.4 fold enrichment (6-mer frequency, TF over GST control); in assay [6] it was 1.34 fold enrichment (6-mer frequency, TF over GST control). In addition, the binding signal was 1.41 fold enrichment (6-mer frequency, TF over GST control) in [7]; 1.35 fold enrichment (6-mer frequency, TF over GST control) in assay [8]; 1.37 fold enrichment (6-mer frequency, TF over GST control) in assay [9]; 1.32 fold enrichment (6-mer frequency, TF over GST control) in [10]; 1.24 fold enrichment (6-mer frequency, TF over GST control) in [11]; 1.32 fold enrichment (6-mer frequency, TF over GST control) in assay [12]. For the same sequence, the binding signal was 1.41 fold enrichment (6-mer frequency, TF over GST control) in assay [13]; 1.5 fold enrichment (6-mer frequency, TF over GST control) in [14]; 1.37 fold enrichment (6-mer frequency, TF over GST control) in [15]; 1.32 fold enrichment (6-mer frequency, TF over GST control) in [16]; 1.6 fold enrichment (6-mer frequency, TF over GST control) in [17]; 1.15 fold enrichment (6-mer frequency, TF over GST control) in assay [18]. In addition, the binding signal in assay [19] is 1.42 fold enrichment (6-mer frequency, TF over GST control).
